# Source: article PMC9574860, “Chemical Toolkit for PARK7: Potent, Selective, and High-Throughput” (Journal of Medicinal Chemistry, 2022)
# The campaign covered roughly 7,900 compounds. About 400 (5.1%) showed an effect of 50% or more. The full list was thinned out, with strong results kept by preference.
# Molecular target: Parkinson's disease protein 7 (PARK7/DJ1) (human, UniProt Q99497)
# Experiment: primary screen, percent inhibition; read as competition with a fluorescent probe by fluorescence polarization; higher = more effect of the substance
# Conditions: 100 µM
# In short: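 Fluorescence-polarization probe displacement (JYQ-107, 20 nM final, 2 h) after 2 h preincubation of PARK7 (0.2 μM final) with each fragment at 100 μM final. Read-out ex/em 480/520 nm; remaining activity derived from FP signal loss relative to reference controls.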
# Parkinson's disease protein 7 (PARK7/DJ1), sequence (Q99497 whole entry, looked up): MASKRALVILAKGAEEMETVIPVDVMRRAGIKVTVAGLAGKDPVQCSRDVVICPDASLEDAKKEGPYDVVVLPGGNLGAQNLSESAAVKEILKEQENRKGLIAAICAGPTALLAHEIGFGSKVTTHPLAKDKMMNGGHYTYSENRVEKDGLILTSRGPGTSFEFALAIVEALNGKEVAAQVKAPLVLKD
row,SMILES,Inhibition %
1,CCC(C)c1ccc(-c2csc(NC(=O)CCl)n2)cc1 (stereo not drawn),8.03%
2,Cc1ccccc1CCNC(=O)Cn1cnc(C#N)n1,4.99%
3,CC(c1cc2ccccc2o1)N(C)C(=O)CCl (stereo not drawn),96.1%
4,Cc1ccsc1-c1nnc(NC(=O)CCl)o1,10.8%
5,C=CC(=O)NC1C(C)C(OC)C12CCC2 (stereo not drawn),50%
6,N#CC(c1ccccc1)N1CCN(C(=O)CCl)CC1 (stereo not drawn),18.3%
7,O=[N+]([O-])c1ccccc1S(=O)(=O)F,99.1%
8,C=CC(=O)N1CCC(c2ncno2)CC1,9.72%
9,O=C(NCC1CCCC1)n1ccnc1,40.7%
10,N#CC(=Cc1cc2cc(F)ccc2o1)C(N)=O,6.05%
11,C=CC(=O)Nc1ccccc1,3.57%
12,C=CC(=O)Nc1ccc2c(c1)COC2,11.5%
13,C=CC(=O)N1CCC(C)(N2CCOCC2)CC1,10%
14,CC(=O)NC(C)c1ccc(C(=O)CCl)cc1 (stereo not drawn),38.2%
15,CC1(C)OB(c2ccc(N)c(CO)c2)OC1(C)C,7.71%
16,C=CC(=O)N1CCOC[C@@H]1CC(C)C,6.89%
17,O=C(CCl)N1CCc2sccc2C1,83.6%
18,O=c1c2ccsc2ncn1CCS(=O)(=O)F,19.7%
19,CC1CC(Sc2ccccn2)C(=O)O1 (stereo not drawn),5.37%
20,COCCNC(=O)C(C#N)=Cc1c(Cl)cccc1Cl,2.17%
21,FC(F)(F)c1ccccc1OCC1CO1 (stereo not drawn),11.7%
22,N#Cc1ncn(Cc2ccc(F)cc2Cl)n1,0.898%
23,OB(O)c1ccc(-c2ccccc2)cc1F,24.2%
24,C=CC(=O)N1C[C@@]2(C)CS(=O)(=O)C[C@@]2(C)C1,5.67%
25,C=CC(=O)N1CCC(C(=O)N(C)c2ccccc2)C1 (stereo not drawn),9.62%

row,SMILES,Inhibition %
1,O=S(=O)(F)c1ccc(S(=O)(=O)Nc2nccs2)cc1,64%
2,Cc1cc(C)nc(S)c1,6.52%
3,COCC(C)NS(=O)(=O)C=Cc1ccc(Cl)cc1 (stereo not drawn),13.7%
4,O=c1onc(-c2cccnc2)n1Cc1cc(F)cc(F)c1,16.6%
5,Cc1cc(C(=O)Cn2cnc(C#N)n2)c(C)n1C,18.2%
6,O=C(CCl)Nc1nc(-c2cccs2)cs1,11.6%
7,COc1cc(C(=O)O)ccc1S(=O)(=O)F,31.2%
8,O=C(C1CCOCC1)N1CCC(S(=O)(=O)F)CC1,30.7%
9,CN(C)C(=O)c1ccc(CNC(=O)CCl)cc1,2.36%
10,Cc1ccc(-n2cc(SC(=O)N(C)C)cn2)cc1,6.2%
11,CC1CC1C(=O)N1CCCC(CS(=O)(=O)F)C1 (stereo not drawn),71.5%
12,O=C1NC(=O)C(CS)N1 (stereo not drawn),84.8%
13,C=CC(=O)N(C)C1C(C)CCCC1C (stereo not drawn),5.45%
14,Cc1cc(C#N)nc(NC2CCCCCC2)n1,2.75%
15,OB(O)c1cccc2c1OCCC2,4.89%
16,O=C(CCl)NNC(=O)c1cc2c(s1)CCCC2,4.38%
17,Cc1cc(NC(=O)CCl)n(-c2ccccc2)n1,29.6%
18,CCCN1CCN(c2oc(-c3ccco3)nc2C#N)CC1,9.64%
19,C=CC(=O)NCCc1nc2c(C)cccc2o1,9.51%
20,O=c1ccc2cc(S(=O)(=O)OCC(F)(F)F)ccc2o1,6.17%
21,CC1CCC(N(C(=O)CCl)C2CC2)CC1 (stereo not drawn),74.1%
22,COc1ccc(NC(=O)NC(=O)CCl)cc1,1.55%
23,C=CC(=O)Nc1cc(C(F)(F)F)n[nH]1,9.56%
24,O=C(c1cccs1)N1CCC(S(=O)(=O)F)CC1,10.8%
25,CC1CN(CC2OCCO2)CCC1c1ccccc1 (stereo not drawn),8.86%

row,SMILES,Inhibition %
1,O=C(C1CCOCC1)N1CCCC(S(=O)(=O)F)C1 (stereo not drawn),8.98%
2,O=C(CCl)c1ccc2c(c1)CCN(C(=O)C(F)(F)F)C2,2.68%
3,O=C(CCl)N(Cc1ccccc1)c1ccccc1,10.7%
4,Cn1ncnc1NS(=O)(=O)c1ccc(S(=O)(=O)F)cc1,5.71%
5,CN(Cc1ccc(OC(F)F)cc1)C(=O)CCl,51.1%
6,O=C(Nc1cccc(S(=O)(=O)F)c1)c1sccc1OC(F)F,93.1%
7,O=C(CCCl)Nc1ccc2c(c1)CCC2,4.93%
8,C=CC(=O)NCc1cc2ccccc2s1,13.3%
9,CC1(C(=O)Nc2cccc(S(=O)(=O)F)c2)CCOCC1,83.4%
10,N#Cc1ccnc2ccnn12,4.63%
11,O=C(Nc1cccc(S(=O)(=O)F)c1)c1ccoc1C(F)(F)F,96.8%
12,Sc1nncc2ccccc12,8.48%
13,C=CC(=O)N1CCOCC1c1cccn1C (stereo not drawn),7.42%
14,CC1(C)OB(c2cccc(OCCN3CCCCC3)c2)OC1(C)C,-0.0143%
15,O=S(=O)(F)c1ccc2c(c1)NCC2,26.6%
16,CC1(C)OB(c2cc(-c3ccccc3)co2)OC1(C)C,85.9%
17,C=CC(=O)Nc1ccc2c(cnn2C(F)F)c1,6.45%
18,O=S(=O)(F)c1ccc2[nH]ncc2c1,53%
19,O=C(O)C=CC(=O)Nc1ccc(F)cc1,7.34%
20,CCN(CC)S(=O)(=O)c1ccc(NC(=O)CCl)cc1,90.5%
21,N#Cc1cc(N)c2ccccc2n1,10.9%
22,C=CC(=O)N1CCCC(c2nnc3n2CCC3)C1 (stereo not drawn),5.59%
23,NC(=O)c1cccnc1S,4.97%
24,Cc1cc(C(=O)CCl)c(C)n1C1CCS(=O)(=O)C1 (stereo not drawn),35.7%
25,CN(c1cnn(C)c1)S(=O)(=O)c1ccccc1S(=O)(=O)F,98.1%

row,SMILES,Inhibition %
1,O=C(CCCl)N1CCN(c2ccccn2)CC1,12.9%
2,CC1CC1C(=O)N1CC(CS(=O)(=O)F)C1 (stereo not drawn),16.8%
3,O=C(CN1CCSC1=O)N1CCN(c2ccccc2)CC1,5.93%
4,CC1(NC(=O)CCl)CCS(=O)(=O)C1 (stereo not drawn),2.17%
5,CC(=O)SCCc1csc(-c2ccccn2)n1,9.81%
6,Cc1cc(NC(=O)CCl)ccc1Br,32.6%
7,C=CC(=O)N1CCOC(c2ccc(C(F)(F)F)cc2)C1 (stereo not drawn),1.86%
8,CN(C)C=CC(=O)c1cc2ccccc2o1,0.589%
9,Cl.ClCCc1nc2ccccc2[nH]1,3.05%
10,Cc1ccc2cccc(OC(=O)N(C)C)c2n1,5.34%
11,N#CN(CCn1cncn1)c1ccccc1,6.47%
12,CCn1ncnc1NS(=O)(=O)c1cccc(S(=O)(=O)F)c1,99%
13,NC(=O)c1ccsc1NC(=O)CCl,84.7%
14,CC(=O)c1oc2ccccc2c1NC(=O)CCl,9.9%
15,C#Cc1ccc(S(=O)(=O)F)cc1,14.4%
16,C=CC(=O)N1CCC(c2ccco2)CC1,8.73%
17,C=CC(=O)N1CCN(C(=O)CN2C(=O)CCC2=O)CC1,6.08%
18,C=CC(=O)NCC1COC(=O)N1 (stereo not drawn),13.5%
19,Cc1nc(C)c(C=C(C#N)C(=O)NC(C)C)o1,3.38%
20,Nc1cccnc1S(=O)(=O)F,81.4%
21,O=C(CCl)Nc1ccc(N2CCCC2)cc1,7.34%
22,CCN(c1ccc(C(=O)CCl)cc1)S(C)(=O)=O,95.1%
23,CN(C(=O)CCl)C(c1ccccc1)c1ccccc1,6.29%
24,CSc1ccccc1NC(=O)CN(C)C(=O)CCl,34.6%
25,C#CCN1CCN(c2oc(-c3ccco3)nc2C#N)CC1,53.7%

row,SMILES,Inhibition %
1,N[C@@H]1CCN(C(=O)C=Cc2cc3ccccc3o2)C1,18.2%
2,CC(=O)Nc1ccc(C(=O)CCl)cc1,82.5%
3,CC(=O)NCCc1ccc(C(=O)CCl)cc1,70.8%
4,C=CC(=O)NCc1ccnc(C)n1,7.47%
5,O=C(Cn1ncc2ccccc21)Nc1cccc(S(=O)(=O)F)c1,94.6%
6,O=C(CCl)N1CCN(S(=O)(=O)c2ccccc2)CC1,8.48%
7,N#Cc1ccc2c(n1)CCCC2,7.43%
8,CC1(C)OC1c1ccccc1 (stereo not drawn),13.4%
9,O=C(CCl)N1CCOC1=O,31.6%
10,O=C(CCl)Nc1cccc(I)c1,41%
11,C=CC(=O)N1CCCC(CC#N)C1 (stereo not drawn),5.07%
12,CS(=O)(=O)Nc1ccc(B(O)O)cc1,9.91%
13,C=CC(=O)N1C[C@]2(C)COC[C@]2(C)C1,9.62%
14,C=CC(=O)N1CC(Cc2cccs2)C1,12.5%
15,CCN(C(=O)CCl)c1ccccc1,44.6%
16,Cc1csc(-n2c(C)cc(C(=O)CCl)c2C)n1,51%
17,N#CN(Cc1ccc(C(N)=O)cc1)c1ccc(F)cc1,3.09%
18,C=CS(=O)(=O)Nc1ccccc1,6.78%
19,O=C(CCl)Nc1cc(Cl)ccc1C(=O)O,47.9%
20,COc1ccc2[nH]c(C)c(C(=O)CCl)c2c1,4.84%
21,Cc1nn(-c2ccccc2)c(O)c1C(=O)CCl,64.4%
22,N#Cc1c(-c2ccccc2)nc(S)[nH]c1=O,13.2%
23,CC(Cl)Cc1cc2ccc(O)cc2oc1=O (stereo not drawn),12.3%
